Here are results for 15 molecules from PubChem BioAssay (Tox21).

A short description of assay [1]: qHTS assay to identify small molecule antagonists of the sonic hedgehog signaling (Shh) pathway (AID 1259369). Also: nearly all actives have a fitted effect of over 45% in size. Also: potency is read from the fitted curve at half-maximal effect. In short, it runs like this: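 Stable Gli1-Luc reporter NIH/3T3 clone; quantitative HTS in stimulated mode with conditioned medium. Luminescence measured after 24hr compound treatment at 37 C.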
A short description of assay [2]: qHTS assay to identify small molecule agonists of the androgen receptor (AR) signaling pathway in the presence of an antagonist - cell viability counter screen (AID 1259379; active = well fitted curve in the direction sought with a large enough effect in the repeat runs; an effect the other way counts as inactive or inconclusive; also: nearly all actives have a fitted effect of over 25% in size; also: potency is read from the fitted curve at half-maximal effect;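 as to activity change, negative = cytotoxicity: MDA-kb2 human breast cancer cells carrying an MMTV luciferase reporter; series mostly up to about 92 µM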). In short, it runs like this: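 Nilutamide-containing (3.0uM final) MDA-kb2 cultures, 3,000 cells/well, were treated with compounds across 15 concentrations. After 16 hr at 37C with no CO2, cell viability was determined by CellTiter-Fluor fluorescence in the luciferase assay wells.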

Assay [3] in a line: qHTS assay to identify small molecule agonists of the estrogen receptor beta (ER-beta) signaling pathway - cell viability counter screen (AID 1259380; active = well fitted curve in the direction sought with a large enough effect in the repeat runs; an effect the other way counts as inactive or inconclusive; also: nearly all actives have a fitted effect of over 30% in size; also: potency is read from the fitted curve at half-maximal effect). The essentials: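 Steps: plate ER-beta-UAS-bla HEK293T cells, rest 6 hr; add compounds in DMSO; incubate 16 hr at 37C, 5% CO2; add FRET substrate 2 hr; add CellTiter-Glo, wait 30 min at room temperature; read luminescence.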
A short description of assay [4]: qHTS assay to identify small molecule antagonists of the estrogen receptor beta (ER-beta) signaling pathway - cell viability counter screen (AID 1259382; active = well fitted curve in the direction sought with a large enough effect in the repeat runs; an effect the other way counts as inactive or inconclusive; also: nearly all actives have a fitted effect of over 55% in size; also: potency is read from the fitted curve at half-maximal effect; as to activity change, negative = cytotoxicity: series mostly up to about 92 µM). In short, it runs like this:
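Viability is scored by CellTiter-Glo luminescence (30 min, room temperature) in ER-beta-UAS-bla HEK293T wells already read for reporter fluorescence. Compound exposure lasts 16 hr at 37C alongside 1nM 17-beta-estradiol in charcoal-stripped serum medium.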

In assay [5] the target is Estrogen receptor (Homo sapiens) (UniProt P03372). Nature of the assay: qHTS assay to identify small molecule agonists of the estrogen receptor alpha (ER-alpha) signaling pathway in the presence of an antagonist (AID 1259383). Also: top concentration of the series differs between compounds; nearly all actives have a fitted effect of over 15% in size. The essentials: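 Readout was ERE-driven luciferase luminescence in VM7Luc4E2 cells, which express full-length ER-alpha endogenously. Compounds were tested at 15 concentrations for 22hr alongside 10.0nM ICI-182,780 (final concentration).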
Chain of Estrogen receptor (Homo sapiens) (P03372 whole entry, looked up): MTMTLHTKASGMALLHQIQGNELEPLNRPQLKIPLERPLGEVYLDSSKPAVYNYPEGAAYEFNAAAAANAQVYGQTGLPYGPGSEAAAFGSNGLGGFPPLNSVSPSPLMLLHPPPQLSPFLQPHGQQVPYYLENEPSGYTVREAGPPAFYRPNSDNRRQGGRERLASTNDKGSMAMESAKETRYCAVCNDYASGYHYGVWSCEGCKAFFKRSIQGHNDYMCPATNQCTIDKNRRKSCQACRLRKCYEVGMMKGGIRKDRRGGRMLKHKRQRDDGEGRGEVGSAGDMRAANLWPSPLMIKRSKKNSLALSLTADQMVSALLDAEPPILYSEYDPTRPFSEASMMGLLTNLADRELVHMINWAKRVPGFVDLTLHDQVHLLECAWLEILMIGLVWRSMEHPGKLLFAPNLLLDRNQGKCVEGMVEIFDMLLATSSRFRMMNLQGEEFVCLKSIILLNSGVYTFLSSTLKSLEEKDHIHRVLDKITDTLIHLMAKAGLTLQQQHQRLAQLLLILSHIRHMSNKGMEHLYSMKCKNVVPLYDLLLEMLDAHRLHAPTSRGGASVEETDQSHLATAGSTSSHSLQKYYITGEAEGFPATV

Assay [6] is described as follows: qHTS assay to identify small molecule agonists or antagonists of the thyroid stimulating hormone receptor (TSHR) signaling pathway - wild type cell line counter screen (AID 1259384). In short, it runs like this: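 Wild-type HEK293 cells were plated 18 h at 37 C/5% CO2, pin-dosed with compound plus Ro20-1724 medium, held 30 min at room temperature, then given cAMP-d2 and anti-cAMP-cryptate; fluorescence was read after 1 h. Fifteen concentrations, triplicate.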

Assay [7] deals with Thyrotropin receptor (Homo sapiens) (UniProt P16473). Nature of the assay: qHTS assay to identify small molecule antagonists of the thyroid stimulating hormone receptor (TSHR) signaling pathway (AID 1259385). Also: nearly all actives have a fitted effect of over 20% in size. Also: potency is read from the fitted curve at half-maximal effect. In short, it runs like this: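 TSHR-HEK293 cells were plated and held 18 h at 37C/5% CO2, then given compound plus Ro20-1724 and stimulated with TSH at 1.5 ng/mL final. After 30 min at room temperature, cAMP was detected with cAMP-d2/anti-cAMP-cryptate (1 h) by fluorescence.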
Chain of Thyrotropin receptor (Homo sapiens) (P16473 whole entry, looked up): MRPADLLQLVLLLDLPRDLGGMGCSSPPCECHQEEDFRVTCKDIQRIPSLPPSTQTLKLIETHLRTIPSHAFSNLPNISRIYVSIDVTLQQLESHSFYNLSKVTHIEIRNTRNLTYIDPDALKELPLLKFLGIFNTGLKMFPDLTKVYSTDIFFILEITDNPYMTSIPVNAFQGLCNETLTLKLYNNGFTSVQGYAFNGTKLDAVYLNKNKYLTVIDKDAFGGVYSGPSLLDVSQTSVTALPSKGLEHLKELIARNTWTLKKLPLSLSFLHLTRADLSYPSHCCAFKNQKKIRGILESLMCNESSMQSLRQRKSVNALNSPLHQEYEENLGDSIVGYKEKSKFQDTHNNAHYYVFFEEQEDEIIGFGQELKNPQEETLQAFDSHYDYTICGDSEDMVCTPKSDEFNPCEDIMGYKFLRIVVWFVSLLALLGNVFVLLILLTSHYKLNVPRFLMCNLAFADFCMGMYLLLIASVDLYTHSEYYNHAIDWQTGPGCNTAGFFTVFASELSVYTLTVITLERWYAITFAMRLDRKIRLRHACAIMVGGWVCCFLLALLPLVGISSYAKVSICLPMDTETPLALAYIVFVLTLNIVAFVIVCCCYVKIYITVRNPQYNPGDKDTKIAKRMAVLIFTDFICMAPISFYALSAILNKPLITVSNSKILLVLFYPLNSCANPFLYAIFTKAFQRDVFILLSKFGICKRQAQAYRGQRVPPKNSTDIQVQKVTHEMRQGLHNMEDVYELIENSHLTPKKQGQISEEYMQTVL

Assay [8] concerns the target Androgen receptor (Homo sapiens) (UniProt P10275). Nature of the assay: qHTS assay to identify small molecule agonists of the androgen receptor (AR) signaling pathway in the presence of an antagonist (AID 1259381). Also: nearly all actives have a fitted effect of over 15% in size. In short, it runs like this: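 Reporter-gene luminescence from MDA-kb2 cells exposed 16hr at 37C (0% CO2) to 15-point compound titrations with 3.0uM final nilutamide as AR antagonist.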

Assay [9] addresses Estrogen receptor beta (Homo sapiens) (UniProt Q92731). As to the kind of experiment: qHTS assay to identify small molecule antagonists of the estrogen receptor beta (ER-beta) signaling pathway (AID 1259378; active = well fitted inhibition curve with a large enough effect in the signal ratio in the repeat runs, not every such curve was filed as active; the % refers to the signal ratio; also: potency is read from the fitted curve at half-maximal effect). In short, it runs like this: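 ER-beta-UAS-bla HEK293T (GripTite) cells in 2% charcoal-stripped FBS medium were preincubated 6 hr at 37C, dosed with compound, then stimulated with 1 nM E2 (final) for 16 hr; beta-lactamase reporter read by B/G FRET fluorescence after 2 hr substrate loading.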

Where “and” joins values, the source holds several entries; their conditions need not be identical. Equal values may be shown once. Values without a mark were called inactive. Records with an inconclusive call do not appear. Calls of active or inactive are those of the source. Unless noted, calls follow the shape of the full dose curve.
% is scaled to controls: 0 for no effect and ±100 for the full control effect.

Chain of Estrogen receptor beta (Homo sapiens) (Q92731 whole entry, looked up): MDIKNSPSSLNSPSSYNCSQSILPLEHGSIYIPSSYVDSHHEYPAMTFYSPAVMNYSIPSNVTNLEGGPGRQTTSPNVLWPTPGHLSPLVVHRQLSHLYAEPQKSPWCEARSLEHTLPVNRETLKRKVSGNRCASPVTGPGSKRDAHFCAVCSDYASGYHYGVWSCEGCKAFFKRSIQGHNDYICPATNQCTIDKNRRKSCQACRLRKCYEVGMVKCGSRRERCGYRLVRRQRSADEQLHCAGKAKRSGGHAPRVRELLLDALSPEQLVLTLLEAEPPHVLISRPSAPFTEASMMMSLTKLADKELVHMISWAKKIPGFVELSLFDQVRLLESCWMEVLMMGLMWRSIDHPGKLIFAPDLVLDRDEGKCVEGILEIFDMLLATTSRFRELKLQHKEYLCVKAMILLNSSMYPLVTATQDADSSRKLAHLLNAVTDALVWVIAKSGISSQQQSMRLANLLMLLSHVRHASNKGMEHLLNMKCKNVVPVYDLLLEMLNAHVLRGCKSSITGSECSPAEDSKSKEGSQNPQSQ
Chain of Androgen receptor (Homo sapiens) (P10275 whole entry, looked up): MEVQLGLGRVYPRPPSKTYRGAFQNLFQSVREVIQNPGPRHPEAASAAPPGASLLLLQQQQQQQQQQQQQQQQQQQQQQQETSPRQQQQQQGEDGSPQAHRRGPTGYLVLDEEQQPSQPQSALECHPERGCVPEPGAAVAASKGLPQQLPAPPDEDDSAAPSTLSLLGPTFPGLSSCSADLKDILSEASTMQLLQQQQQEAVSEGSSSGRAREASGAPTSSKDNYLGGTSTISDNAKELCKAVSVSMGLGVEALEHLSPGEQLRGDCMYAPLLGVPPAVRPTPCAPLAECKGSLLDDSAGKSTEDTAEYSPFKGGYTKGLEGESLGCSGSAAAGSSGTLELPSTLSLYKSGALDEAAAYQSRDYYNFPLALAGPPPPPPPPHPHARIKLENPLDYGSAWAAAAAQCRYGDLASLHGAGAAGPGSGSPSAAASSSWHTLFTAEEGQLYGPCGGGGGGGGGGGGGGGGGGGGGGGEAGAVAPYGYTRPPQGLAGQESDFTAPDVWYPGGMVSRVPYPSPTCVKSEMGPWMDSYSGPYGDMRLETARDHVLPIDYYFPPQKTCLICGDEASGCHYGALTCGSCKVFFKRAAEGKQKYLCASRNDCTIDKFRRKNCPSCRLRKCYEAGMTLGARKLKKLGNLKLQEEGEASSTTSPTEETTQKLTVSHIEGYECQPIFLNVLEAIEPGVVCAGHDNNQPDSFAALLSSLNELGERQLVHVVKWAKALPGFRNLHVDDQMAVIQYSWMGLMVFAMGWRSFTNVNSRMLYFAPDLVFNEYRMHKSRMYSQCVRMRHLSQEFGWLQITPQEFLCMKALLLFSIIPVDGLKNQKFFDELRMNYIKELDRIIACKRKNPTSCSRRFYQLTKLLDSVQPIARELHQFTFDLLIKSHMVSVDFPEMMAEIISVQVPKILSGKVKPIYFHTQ

Turning to `Cc1c(C)c2c(c(C)c1OC(=O)c1cccnc1)CC[C@@](C)(CCC[C@H](C)CCC[C@H](C)CCCC(C)C)O2`, the Potency entry in [1], in [2], in [3], in assay [4], in [5] and in [7] was “inactive” throughout. Besides, the molecule was classed as inactive in assay [6].
`CCCCCc1ccc(Cl)cc1`: the Potency entry in assay [1], in assay [2], in [3], in assay [4], in assay [5] and in assay [7] was “inactive” in each case. Further, in assay [6], the result was inactive.
Take `Cc1cccc(C(=O)O)c1O`: the Potency result in assay [1], in assay [2], in assay [3], in assay [4], in [5] and in assay [7] was “inactive” throughout. Moreover, in assay [6], the molecule was called inactive.
Turning to `C=CC(=O)Nc1cc2c(Nc3ccc(F)c(Cl)c3)ncnc2cc1OCCCN1CCOCC1`, the Potency is 1.68 µM (active) in assay [1], 841 nM (active) in assay [2], 23.7 µM (active) in assay [3] and 26.6 µM (active) in assay [7]. In addition, the result in [8] and in assay [6] was inactive. In addition, the Potency entry in assay [5] was “inactive”.
In the case of `O=C(Oc1ccccc1)Oc1ccccc1`, the Potency entry in [1], in [2], in assay [3], in assay [4] and in assay [5] was “inactive” each time. Also, the outcome in [6] was inactive.
On to `C[C@H]1NCc2cc(-c3ccc4c(=O)c(C(=O)O)cn(C5CC5)c4c3OC(F)F)ccc21`, for which the results for the activity change, negative = inhibition in assay [1] and in [7] were 4.27% [at 19 µM] and 6.84% [at 19 µM], respectively. Also, the activity change, negative = cytotoxicity was -2.32% [at 19 µM] in [2], -4.82% [at 19 µM] in assay [3] and 2.92% [at 19 µM] in assay [4]. In addition, the activation in assay [5] was -0.399% [at 19 µM]. In assay [6], the cAMP activity change was -2.09% [at 18.9 µM].
Take `CCCCCCCCCCCCCCCC[N+](C)(C)CC`: the Potency in assay [1] is 6.88 µM (active) and 15 nM (active); in assay [2], 48.7 µM (active) and 18.8 µM (active); in assay [3], 54.6 µM (active) and 11.9 µM (active); in [4] it was 34.5 µM (active) and 23.7 µM (active). Also, the Potency result in assay [5] and in assay [7] was “inactive” each time. In addition, in assay [6], the molecule was called inactive.
For the molecule `O=C1NC(=O)[C@@H]2CC=CC[C@H]12`, the Potency entry in assay [1], in assay [9], in assay [2] and in [7] was “inactive” each time. In addition, the molecule was called inactive in assay [6].
As to `COCCOc1cc2cc(C(=O)NC3CCN(C(C)C)CC3)n(CC(=O)Nc3ccc(Cl)cn3)c2cn1`, the Potency in assay [1] was 15.2 µM (active). Also, the Potency entry in [9], in assay [3], in assay [4] and in [7] was “inactive” throughout. Moreover, in assay [6], the result was inactive.
For the molecule `O=S(=O)(O)c1ccc(Nc2nc(Nc3ccc(/C=C/c4ccc(Nc5nc(Nc6ccc(S(=O)(=O)O)cc6)nc(N(CCO)CCO)n5)cc4S(=O)(=O)O)c(S(=O)(=O)O)c3)nc(N(CCO)CCO)n2)cc1`, the Potency entry in [1], in assay [2], in assay [3], in assay [5] and in assay [7] was “inactive” in each case. The result in [8] and in assay [6] was inactive.
Consider `COc1ccc2c(c1)c(CC(=O)OC/C=C(\C)CC/C=C(\C)CCC=C(C)C)c(C)n2C(=O)c1ccc(Cl)cc1`, for which the Potency entry in [1], in assay [2], in assay [3], in assay [4], in [5] and in assay [7] was “inactive” each time. The result in [6] was inactive.
Take `CCCCCCCCCCC[C@@H](C[C@@H]1OC(=O)[C@H]1CCCCCC)OC(=O)[C@H](CC(C)C)NC=O`: the Potency result in assay [1], in assay [2], in [3], in assay [4], in assay [5] and in [7] was “inactive” throughout. For the same molecule, the call in assay [6] was inactive.
Take `O=[N+]([O-])c1ccc(O)cc1C(F)(F)F`: the Potency result in [1], in assay [3], in assay [4] and in assay [7] was “inactive” throughout. In [2], the Potency is 30600 nM (active). Also, the molecule was classed as inactive in [6].
For `Cc1ccc(O)c(N)c1`, the Potency in assay [1] is 8.64 µM (active); in assay [3], 24.4 µM (active). The Potency entry in [2] and in assay [5] was “inactive” throughout. The call in assay [6] was inactive.
Turning to `COc1cccc2c1C(=O)c1c(O)c3c(c(O)c1C2=O)C[C@@](O)(C(C)=O)C[C@@H]3O[C@H]1C[C@H](N)[C@H](O)[C@H](C)O1`, the Potency in assay [1] was 0.0194 µM (active); in [9], 4.22 µM (active); in assay [2], 30.8 µM (active) and 11.9 µM (active). Besides, in assay [4], the Potency entry was “inactive”.
